# Source: PubChem (National Center for Advancing Translational Sciences (NCATS))
# Prx2 Sm inh – inhibitors of Schistosoma mansoni peroxiredoxin 2; S. mansoni Prx2 activity coupled to TGR/GSH (TGR is thioredoxin glutathione reductase), NADPH fluorescence loss, qHTS; Potency, µM; 65,000 tested, 0.07% active; AID 448
#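 Purified S. mansoni TGR and Prx2 in pH 7.4 phosphate buffer with EDTA and Tween-20 were preincubated with compounds for 15 min. Further NADPH/GSH was added, then a 2.5 mM H2O2 aliquot initiated turnover, followed kinetically by NADPH fluorescence.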
# AmpC inh det – AmpC beta-lactamase inhibition, detergent assay | purified AmpC, nitrocefin hydrolysis with detergent | P00811 | Potency, µM (doses to about 28.7 µM), for inactives: at the highest dose activity change, negative = inhibition | AID 584 | 71,000 tested, 0.09% active; active = well fitted curve in the direction sought with a large enough effect; inconclusive = small, poorly fitted or top-dose-only effect; note: % is set by controls: 0 for no effect and ±100 for the full control effect
# Target sequence (P00811 whole entry, looked up): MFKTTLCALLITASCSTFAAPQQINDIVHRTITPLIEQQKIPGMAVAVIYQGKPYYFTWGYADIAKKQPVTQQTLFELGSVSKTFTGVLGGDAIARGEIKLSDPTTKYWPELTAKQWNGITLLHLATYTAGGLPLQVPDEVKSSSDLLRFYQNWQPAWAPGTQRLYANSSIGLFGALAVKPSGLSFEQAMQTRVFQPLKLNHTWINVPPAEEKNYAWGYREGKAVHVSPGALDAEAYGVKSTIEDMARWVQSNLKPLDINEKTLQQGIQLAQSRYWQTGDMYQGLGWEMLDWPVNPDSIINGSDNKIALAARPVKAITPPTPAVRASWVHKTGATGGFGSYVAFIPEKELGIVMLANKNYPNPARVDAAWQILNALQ
#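 E. coli AmpC (5.3 nM) in 20 mM phosphate pH 7.0 with 0.01% Triton X-100, preincubated 15 min RT with compound; nitrocefin (2 uL of 800 uM stock) hydrolysis followed by 480 nm absorbance every 20 s over 4 min.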
# Anthrax LT inh – anthrax lethal toxin internalization inhibition. AID 912. Cells, anthrax lethal toxin internalization, FRET ratio (460/530). Potency, µM (doses to about 40 µM), inactives show at the top dose activity change, negative = inhibition, hits mostly inhibitors. 70,000 tested, 0.67% active; note: % is set by controls: 0 for no effect and ±100 for the full control effect; nearly all actives have a fitted effect of over 50% in size
# AmpC inh no det – inhibitors of E. coli AmpC beta-lactamase without detergent | P00811 | AmpC nitrocefin hydrolysis, absorbance 480 nm, no detergent | Potency, µM (doses to about 28.7 µM), inactives show at the top dose activity change, negative = inhibition | 71,000 tested, 1.8% active; note: % of control where 0% means no effect
#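 AmpC, 20 mM phosphate pH 7.0; 15 min cpd preinc, RT; start with nitrocefin (800 uM stock); A480 kinetic read, 20 s intervals, 4 min. No-enzyme wells = negative control.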
# Starred values were filed as active, the others as inactive; u = inconclusive; x = no result shown; ! = repeats disagree; [ ] = remark or other dose. Rows were chosen to be rich in hits. Some 2.6% of all compounds tested hit in one or more screens of this group. Unless noted, calls come from the whole dose curve. Potency is the fitted concentration of half-maximal effect.
SMILES,Prx2 Sm inh,AmpC inh det,Anthrax LT inh,AmpC inh no det
Nc1ncnc2nc[nH]c12.Nc1ncnc2nc[nH]c12.[Cl][Pt]([Cl])([Cl])[Cl],>57,-3.4%[5.75 µM],-13.3%[8 µM],-12.2%[5.75 µM]
c1ccc(Cn2nnnc2C(c2ccccc2)N2CCN(c3nc4ccccc4s3)CC2)cc1 (configuration not stated),>57,25.4%,-8.6%,1.7%
CC(C)[C@H]1C(=O)N2CCC[C@@H]2[C@]2(O)O[C@@](NC(=O)[C@H]3C=C4c5cccc6[nH]cc(c56)C[C@H]4N(C)C3)(C(C)C)C(=O)N12,>57,1.7%,u,104.9%
O=C(NCCN1CCCCCC1)c1ccc(CS(=O)(=O)c2ccc(Br)cc2)o1,>57,8.4%,u,3.98µM*[single pt active]
Cc1cc(-c2ccccc2)n2ncc(C#N)c2n1,>57,13.1%,-12.8%,3.98µM*[single pt active]
O=C(NCc1ccc2c(c1)OCO2)c1cccc2c1C(=O)N(C1CCCCC1)C2,>57,14.4%,2.1%,2.51µM*[single pt active]
CCN1CCN(c2cc(C)c3cc(NC(=O)c4ccc5c(c4)OCO5)ccc3n2)CC1,>57,10.6%,10µM*,60.4%
COc1ccc(NC(=O)CCCN2C(=O)C3C4C=CC(C4)C3C2=O)c(OC)c1 (configuration not stated),>57,5.8%,2.6%,21.4%
Clc1ccc(-c2nnc(N3CCCC3)nn2)cc1,>57,-20.0%,x,10µM*
CCn1c(=O)c2ccccc2n2c(SCC(=O)NCc3cccs3)nnc12,>57,13.5%,-6.5%,0.5%
CCc1nc2ccccc2c(C(=O)OCC(=O)Nc2ccc(S(=O)(=O)N3CCOCC3)cc2)c1C,>57,-3.0%,12.6µM*,51.9%
Cn1c(C(=O)NCCc2c[nH]c3ccccc23)cc2sccc21,>57,11.7%,u,-5.9%
O=c1cccc2n1C[C@H]1C[C@@H]2CN(CCO)C1,>57,-1.8%,-0.4%,9.5%
Cc1ccc(-c2csc(N)n2)s1,>57,-1.6%,u,u
O=C(Nc1cc(Cl)ccc1Cl)c1noc2c1CCCC2,>57,10.9%,-15.6%,3.98µM*[single pt active]
O=C(NCCN1C(=O)C2C3C=CC(C3)C2C1=O)Nc1ccccc1 (configuration not stated),>57,14.0%,-2.5%,3.98µM*[single pt active]
COC(=O)c1ccc(OCC(O)CN2CCC(C)CC2)cc1 (configuration not stated),>57,8.6%,0.1%,-3.7%
N[C@H](Cn1oc(=O)[nH]c1=O)C(=O)O,>57,-4.7%,4.3%,5.7%
O=C(NC1CCCC1)c1ccc(CS(=O)(=O)c2ccc(Br)cc2)o1,>57,8.1%,-26.1%,3.98µM*[single pt active]
CCc1ccc(N2CC34C=CC(O3)C(C(=O)OC)C4C2=O)cc1 (configuration not stated),>57,6.2%,-14.0%,3.98µM*[single pt active]
COc1ccc(OC)c(NC(=O)c2cc(-c3cc(Cl)ccc3O)n[nH]2)c1,>57,-1.0%,x,10µM*
CN(C)CCCN1c2ccccc2Sc2ccccc21,>57,-1.3%[12.8 µM],10µM*,28.4%[12.8 µM]
O=C(c1cc(C(F)(F)F)cc(C(F)(F)F)c1)N1CCC2(CC1)CN(Cc1ccncc1)C2,>57,-3.4%,u,74.3%
C[C@]1(C(=O)O)[C@@H]2CC[C@@H](O2)[C@@]1(C)C(=O)O,>57,-2.6%,u,0.8%
CC[C@H](CO)NC(=O)[C@@H]1C=C2c3cccc4c3c(cn4C)C[C@@H]2N(C)C1,>57,-1.1%,-2.1%,13.1%
SMILES,Prx2 Sm inh,AmpC inh det,Anthrax LT inh,AmpC inh no det
CCOC(=O)CBr,x,7.0%,u,-2.9%
N#CC(Cl)Cl,x,10.7%,-4.9%,-8.0%
O=C(O)CCNc1ccccc1C(=O)O,>57,-4.3%[5.75 µM],-4.8%[8 µM],9.6%[5.75 µM]
C/C(=N\O)c1ccc2c3c([nH]c2c1)CCCC3,x,4.0%,10µM*,-9.3%
CSc1nc2ccccc2n1CC(=O)Nc1ccccc1,x,4.4%,15.8µM*,5.5%
O=C(Nc1ccccc1)C1=C(O)CC(c2ccoc2)CC1=Nc1ccccc1 (configuration not stated),x,-2.0%,u,-13.5%
CCOC(=O)N1CCN(CC(=O)Nc2cc3c(cc2C(C)=O)OCO3)CC1,>57,-0.2%,8.6%,6.9%
Cc1cc(N2CCCN(C)CC2)nc2cc(Cl)ccc12,x,5.8%,10µM*,37.1%
CN(C)c1oc(-c2ccccc2Cl)nc1S(=O)(=O)c1ccccc1,>57,10.6%,-22.1%,3.98µM*[single pt active]
S[C@@H]1CCCN(Cc2ccccc2)C1,u,-5.9%[5.75 µM],-17.2%[8 µM],7.1%[5.75 µM]
Cc1nc2ccc(S(=O)(=O)NC(CC(C)C)C(=O)O)cc2s1 (configuration not stated),>57,9.0%,-5.2%,1.0%
Cc1ccc(-c2cn(S(=O)(=O)c3cccc4nsnc34)nc2N)cc1,>57,-2.8%,24.7%,-12.8%
CCOC(=O)CS(=O)(=O)c1nc(-c2ccccc2)cc(C(F)(F)F)n1,>57,-8.1%,3.16µM*,-3.0%
N[C@H](Cc1ccc(F)cc1)C(=O)O,>57,-6.1%,-0.1%,0.8%
C=CCn1c(SCn2nnc3ccccc3c2=O)nc2scc(-c3cccs3)c2c1=O,>57,-3.1%,4.8%,-9.1%
Cn1c(=O)oc2cc(S(=O)(=O)N3CCC(C(=O)N4CCN(c5ccccc5)CC4)CC3)ccc21,>57,12.5%,-3.2%,12.2%
CO[C@@H]1COC(=O)[C@H](C)NC(=O)C/C=C\[C@@H](C)[C@H](OC)COC(=O)[C@H](C)NC(=O)C/C=C\[C@H]1C,x,x,0.7%[8 µM],x
CCC(C)C(=O)Nc1nc2c(s1)C(=O)CC(C)(C)C2 (configuration not stated),>57,11.3%,8.9%,3.98µM*[single pt active]
Cc1ccc2nc(SCC(=O)NCc3ccco3)c(C#N)cc2c1,>57,8.8%,-13.1%,15.8µM*[single pt active]
FC(F)(F)c1cc(-c2ccco2)nc(NCc2ccco2)n1,>57,15.9%,u,-6.6%
Cn1c(=O)n2n(c1=O)[C@H]1[C@H](O)[C@H]3O[C@@H]3/C(=N/OCc3ccccc3)[C@@H]1CC2,x,x,-0.6%[1.6 µM],x
COc1ccc(-c2cc(C(=O)NCc3cccs3)no2)cc1OC,x,7.1%,-8.2%,2.5%
O=C1Nc2ccccc2C2(CCN(CCc3ccc(C(F)(F)F)cc3)CC2)O1,x,x,10µM*,x
COc1ccccc1Cc1nc(-c2ccc(Br)o2)no1,>57,10.3%,u,3.98µM*[single pt active]
Cc1cc(C)n2nc(SCC(=O)Nc3ccc(F)cc3)nc2n1,u,13.4%,-1.0%,3.98µM*[single pt active]
O=C1/C(=C/Nc2ccc3c(c2)OCO3)CCc2ccccc21,x,3.6%,7.94µM*,-17.3%
O=C(Cn1c(=O)oc2cc(S(=O)(=O)N3CCCCCC3)ccc21)NC1CCCCCCC1,>57,9.3%,-8.3%,3.98µM*[single pt active]
CCCN[C@@H](C)C(=O)Nc1ccccc1C,>57,-1.0%[12.8 µM],-8.3%[3.58 µM],1.1%[12.8 µM]
